# Laboratory results published in PubChem BioAssay AID1376 (SRMLSC, 2008).
# Out of some 220,000 compounds screened, about 530 (0.24%) were called active. No stated cut-off is given here; in the data, active means inhibition above about 13%; inconclusive means no clear call, values can overlap the other calls; inactive means below that. Many of the other results were omitted from the sample, so actives are more common in it than they were. Results with a measured potency or affinity are listed apart.
# Biological target: Bifunctional protein GlmU (Mycobacterium tuberculosis (strain ATCC 25618 / H37Rv)) (UniProt P9WMN3)
# Test: inhibition of mycobacterial GlmU enzyme – biochemical, glucosamine-1-phosphate acetyltransferase (AID 1376);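 further: 0% = complete reaction with vehicle and 100% = reaction without substrate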
# Conditions: M. tuberculosis GlmU acetyltransferase enzyme assay; hits give high values;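 tested at 30 µM in the primary screen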
# Sequence of Bifunctional protein GlmU (Mycobacterium tuberculosis (strain ATCC 25618 / H37Rv)) (P9WMN3 whole entry, looked up): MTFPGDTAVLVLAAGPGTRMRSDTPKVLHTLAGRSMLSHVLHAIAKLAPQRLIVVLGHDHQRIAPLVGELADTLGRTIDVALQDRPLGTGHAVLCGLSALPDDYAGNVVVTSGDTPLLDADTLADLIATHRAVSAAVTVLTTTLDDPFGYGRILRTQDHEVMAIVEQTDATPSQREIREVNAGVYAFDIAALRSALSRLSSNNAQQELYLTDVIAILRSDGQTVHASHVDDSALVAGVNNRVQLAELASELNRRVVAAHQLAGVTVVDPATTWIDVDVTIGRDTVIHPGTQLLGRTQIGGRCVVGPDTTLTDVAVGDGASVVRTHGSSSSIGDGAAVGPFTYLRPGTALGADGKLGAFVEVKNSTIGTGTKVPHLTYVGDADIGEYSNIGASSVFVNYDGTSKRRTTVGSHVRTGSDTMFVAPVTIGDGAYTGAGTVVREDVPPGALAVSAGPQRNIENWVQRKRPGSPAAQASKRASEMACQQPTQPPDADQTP
row,SMILES,inhibition
1,Cc1ccc(-n2c(C)cc(/C=C3/C(=N)N4C(c5ccccc5)=CSC4=NC3=O)c2C)cc1,7.47% (inactive)
2,COc1ccc(C(c2c(O)c3ccccc3oc2=O)c2c(C)n(C)n(-c3ccccc3)c2=O)cc1 (stereo not given),1.51% (inactive)
3,CC(C)CNC(=O)C1Nc2ccccc2C2C=CCC12 (stereo not given),0.47% (inactive)
4,CN(C)CCCOC(=O)c1cc2ccccc2o1,-2.64% (inactive)
5,COc1ccccc1CCc1nnc(CCC(=O)NC(C)Cc2ccsc2)o1 (stereo not given),1.67% (inactive)
6,C=CCOc1c2ccc(C(=O)NCc3ccc(C)cc3)cc2nn1C,1.15% (inactive)
7,CCOc1ccc(-n2c(C)nnc2SCC(=O)N(CC)CC)cc1,-6.69% (inactive)
8,COc1ccc(Nc2ccc(Cl)cc2)c(C(=O)O)c1,11.1% (inactive)
9,CC(C)N1CCc2c(sc(NC(=O)c3nc4ccccc4s3)c2C(N)=O)C1,13.7% (active)
10,Cc1cccc(NC(=O)Cn2cnc3c(oc4ccccc43)c2=O)c1C,3.4% (inactive)
11,Cc1cccc(N2CCN(C(=O)N3CCOCC3)CC2)c1C,13.8% (active)
12,O=C(NCc1ccc(C(=O)N2CCC3(CC2)OCCO3)cc1)c1ccc2c(c1)OCO2,18.9% (active)
13,Cc1cccc(C)c1NC(=S)N/N=C1\CC2CC=CC12 (stereo not given),14.2% (active)
14,CCCn1c(SCC(=O)Nc2ccc(OCC)cc2)nnc1C(C)C,2.8% (inactive)
15,CC1=C(C#N)C(=O)N(C2CCS(=O)(=O)C2)C(=O)/C1=C\c1ccc(C)o1 (stereo not given),5.88% (inactive)
16,CCOC(=O)CC1C(=O)NCCN1C(=O)Nc1ccccc1 (stereo not given),-2.01% (inactive)
17,O=C(NNS(=O)(=O)c1ccccc1)c1sccc1-n1cccc1,-3.8% (inactive)
18,Cc1ccc(C)c(N2C(=N)S/C(=C\c3ccc(-c4ccccc4C(=O)O)o3)C2=O)c1,13.1% (active)
19,CN(C)CCCOc1cccc(Oc2ccccc2)c1,-1.51% (inactive)
20,CN(C)CC(C)(C)CN=Cc1c(O)[nH]c2ccccc12,-4.17% (inactive)
21,CC(C)N1CCc2c(sc(NC(=O)c3cc(-c4cccs4)nc4ccccc34)c2C(N)=O)C1,-3.1% (inactive)
22,CSc1cccc(NC(=O)CN(Cc2ccc(Cl)cc2)S(C)(=O)=O)c1,-1.38% (inactive)
23,N#C/C(=C\c1ccc(C(=O)O)cc1)c1nc2sc3c(c2c(=O)[nH]1)CCCC3,14.3% (active)
24,O=C(c1cc2cc(Cl)cc(Cl)c2oc1=O)N1CCOCC1,-1.07% (inactive)
25,Cc1cc(SCC(=O)N(C)CC(=O)Nc2ccc(F)cc2)nc2ccccc12,13.3% (active)

row,SMILES,inhibition
1,Cc1ccc(-c2nc(SCC(=O)NCC3CCCO3)c(-c3ccc(C)cc3)[nH]2)cc1 (stereo not given),-0.94% (inactive)
2,COc1ccccc1Cn1c(=S)[nH]c2cc(C(=O)NCc3cccnc3)ccc2c1=O,-2.96% (inactive)
3,COc1ccc(/C=N/N=C2/NC(=O)C(CC(=O)O)S2)cc1OS(=O)(=O)c1ccccc1 (stereo not given),3.56% (inactive)
4,Cc1ccc(-c2nc(C)sc2CC(=O)Nc2nnc(C)s2)cc1,-1.22% (inactive)
5,COc1cc(C(=O)N2CCCC(c3nc(-c4cccs4)no3)C2)cc(OC)c1OC (stereo not given),2.49% (inactive)
6,CSc1ccc(/C=N/Nc2cccc(C(=O)O)c2)cc1,35.4% (active)
7,CC(=O)Nc1ccc2nc(NS(=O)(=O)c3ccc(C)cc3)sc2c1,3.98% (inactive)
8,O=C(O)c1cc([N+](=O)[O-])ccc1C(=O)Nc1ccccc1,0.35% (inactive)
9,O=Cc1ccc(-c2cccc(C(=O)O)c2)o1,3.12% (inactive)
10,C/C=C/C(=O)N1CC2(CC(c3cccc(NC(=O)/C(C)=C/C)c3)=NO2)C[C@H]1C(N)=O (stereo not given in full),3.31% (inactive)
11,Cc1[nH]c(=O)[nH]c(=O)c1/C=N/NC(=O)CCNC(=O)OC(C)(C)C,-1.18% (inactive)
12,O=C(O)C1Cc2ccccc2CN1C(=O)COc1ccc(Br)cc1 (stereo not given),12.6% (inactive)
13,O=[N+]([O-])c1ccc(N2CCNCC2)cc1Sc1nc2ccccc2[nH]1,-3.78% (inactive)
14,O=C1/C(=C/c2cccc(Br)c2)SC(=S)N1/N=C/c1cc([N+](=O)[O-])ccc1O,-5.24% (inactive)
15,COc1cc(/C=C2/C(=N)N3C=CSC3=NC2=O)ccc1OCCCOc1ccccc1C,-3.86% (inactive)
16,N#Cc1c2c(c(NCCN3CCOCC3)n3c1nc1ccccc13)CCCC2,6.82% (inactive)
17,O=C(Nc1cccc(C(F)(F)F)c1)c1ccco1,-3.67% (inactive)
18,COc1ccc(/C=C2/C(=N)N3C(=NC2=O)Sc2cc(S(C)(=O)=O)ccc23)cc1OC,3.31% (inactive)
19,COc1ccc(/C=C/C(=O)Nc2nnc(C(C)C)s2)cc1OC,4.06% (inactive)
20,Cc1cc2nccc(-c3ccco3)n2n1,13.6% (active)
21,C/C(=N\NC(=O)c1ccccc1)c1ccccc1Br,3.08% (inactive)
22,O=C1CC(N2CCN(Cc3ccc(Cl)cc3)CC2)C(=O)N1CCc1ccccc1 (stereo not given),-4.79% (inactive)
23,CCn1c2ccccc2c2cc(NC(=O)CSc3nnc(-c4cccc(OC)c4)n3N)ccc21,14.2% (active)
24,O=[N+]([O-])c1ccc(Cl)c2c1C1C=CCC1C(c1ccccn1)N2 (stereo not given),3.42% (inactive)
25,CCCCNC(=O)Oc1cc(CCl)on1,-3.53% (inactive)

row,SMILES,inhibition
1,Nc1cc(C(=O)O)ccc1Nc1ccccc1,-4.84% (inactive)
2,CN(C)S(=O)(=O)c1ccc(=S)[nH]c1,1.27% (inactive)
3,O=C(Nc1ccc(O)cc1C(=O)O)c1ccc2c(c1)C(=O)N(Cc1ccco1)C2=O,4.38% (inactive)
4,O=C(O)c1cccc(N/N=C/c2ccc(-c3ccccc3)cc2)c1,-0.74% (inactive)
5,COc1ccc(/C=N/NC(=O)c2ccccc2O)cc1Cn1cc([N+](=O)[O-])cn1,-1.22% (inactive)
6,O=S(=O)(Nc1ccc(N2CCCCC2)cc1)c1ccc(F)c(F)c1,1.08% (inactive)
7,O=C(CN(Cc1ccccc1)S(=O)(=O)c1ccccc1)N/N=C/c1ccccc1C(=O)O,1.89% (inactive)
8,COc1ccc(/C=N/Nc2nc3ccccc3s2)cc1O,-3.48% (inactive)
9,CC1=C(C(=O)Nc2ccccn2)C(c2ccc(Br)cc2)NC(=S)N1 (stereo not given),14.3% (active)
10,O=C(Nc1cccc(N2CCCC2)c1)c1cccs1,-6.15% (inactive)
11,COc1ccc(CCn2c(-c3cc([N+](=O)[O-])cc([N+](=O)[O-])c3)nc3nc4ccccc4nc32)cc1OC,1.37% (inactive)
12,COCCCNC(=O)c1cc(C)nc2ccc(F)cc12,1.65% (inactive)
13,CSc1nc2ncc(C#N)cn2n1,-5.13% (inactive)
14,O=[N+]([O-])c1ccc2nccn2c1,2.74% (inactive)
15,COc1cc(C(=O)Nc2ccncc2)c([N+](=O)[O-])cc1OC,6.59% (inactive)
16,CCCCCCn1c(CN2CCN(CCO)CC2)nc2c1c(=O)n(C)c(=O)n2C,2% (inactive)
17,O=C(Nc1ccc2nc(-c3ccco3)c(-c3ccco3)nc2c1)N1CCCCCC1,14.8% (active)
18,CCOc1ccc(/C=C(\C#N)C(=O)Nc2cccnc2)cc1,-3.21% (inactive)
19,COc1ccc(NC(=O)/C(Cl)=C(/Cl)S(=O)Cc2ccc(Cl)cc2)cn1 (stereo not given),11.8% (inactive)
20,O=[N+]([O-])c1ccc(Oc2ccc(S(=O)(=O)N3CCCCC3)cc2)cc1,-0.28% (inactive)
21,C[C@@H]1Cc2c(O)c(O)cc(O)c2C(=O)O1,-2.99% (inactive)
22,COc1ccccc1Nc1nc(N)nc(CN2CCOCC2)n1,-4.21% (inactive)
23,CSC1=NSC2=NC(=O)/C(=C/c3coc4ccccc4c3=O)C(=N)N12,8.95% (inactive)
24,O=C(Nc1ccccc1)c1ccc2snnc2c1,-0.53% (inactive)
25,CC(=O)N1CC=CC1(C)C(=O)NCc1cc(F)cc(C(F)(F)F)c1 (stereo not given),-2.53% (inactive)

row,SMILES,inhibition
1,Cc1ccc(-c2c(C)n([O-])c3c([n+]2=O)CCC3)o1,1.5% (inactive)
2,Cc1ccc(C(=O)Nc2ccc(O)cc2C(=O)O)cc1C,1.76% (inactive)
3,N#C/C(=C\c1ccc(Cl)c([N+](=O)[O-])c1)c1ccccn1,-1.14% (inactive)
4,CC(C)(C)c1ccc(/C=N/Nc2cccc(C(=O)O)c2)cc1,-6.54% (inactive)
5,COc1ccc(NC(=O)CCS(=O)(=O)c2ccc3c(c2)CCCN3C(C)=O)cc1,0.16% (inactive)
6,O=C(Cn1ccc([N+](=O)[O-])n1)N1CCCCCC1,-1.9% (inactive)
7,CNS(=O)(=O)c1c(C)cc(C)c(N(C)S(=O)(=O)c2ccccc2)c1C,4.09% (inactive)
8,O=C1NC(=O)N(Cc2ccc(F)cc2)C(=O)/C1=C/c1cccs1,-2.44% (inactive)
9,Cc1cccc(N=C2NC(=O)/C(=C/C=C/c3ccco3)S2)c1,13.5% (active)
10,Cc1ccc2c(C(=O)CN3CCCC3)c(C)[nH]c2c1,-5.2% (inactive)
11,COc1ccc(CN2C(=O)NC(=O)/C(=C\c3ccco3)C2=O)cc1,8.39% (inactive)
12,CCOC(=O)C1=C(C)C(c2ccc(OC)cc2)NC(=O)N1 (stereo not given),-6.08% (inactive)
13,Nc1ccc(C(=O)O)cc1[N+](=O)[O-],-10.2% (inactive)
14,CCOC(=O)C1=C(C)N=C2SC(C)C(=O)N2C1c1ccc(OC(C)=O)c(OC)c1 (stereo not given),5.74% (inactive)
15,CCCCn1c(SCC(=O)N2CCCCC2C)nc2cc(S(N)(=O)=O)ccc21 (stereo not given),-1.4% (inactive)
16,COc1ccc(NC2=NC3(CCCCC3)N=C(N)N2)cc1,26% (active)
17,O=C(CSc1nc2ccccc2o1)N1CCN(S(=O)(=O)c2ccc3ccccc3c2)CC1,-1.93% (inactive)
18,Cc1cc(=O)n2[nH]c(=O)c(N=Nc3ccccc3)c2[nH]1,4.01% (inactive)
19,CCS(=O)(=O)c1c([N+](=O)[O-])ncn1C,5.34% (inactive)
20,COc1ccc(C(c2c(O)nc[nH]c2=O)c2c(O)nc[nH]c2=O)cc1,0.27% (inactive)
21,COc1ccc(OC)c(C(c2c(O)c3ccccc3oc2=O)c2c(C)n(C)n(-c3ccccc3)c2=O)c1 (stereo not given),13.2% (active)
22,CCn1c2ccc(Cl)cc2c2nc3ccccc3nc21,2.14% (inactive)
23,CC(C)N(Cc1ccccc1)C(=O)Cn1c(=O)cnc2ccccc21,-0.29% (inactive)
24,COC(=O)c1oc2c(c1C)C1(CCC2)SCCS1,-1.66% (inactive)
25,COc1cc(NC(=O)Nc2ccc(Cl)c(Cl)c2)c(C(=O)O)cc1OC,0.76% (inactive)
